Where “and” joins values, the source holds several entries; their conditions need not be identical. Equal entries are not always repeated. About 2,000 (36%) of roughly 5,500 compounds were called active. Roughly 18% stayed inconclusive and do not appear here. Rule as the data show it: active = normalized growth mostly below about 0.91 (no sharp cut-off); inconclusive = no clear call, values can overlap the other calls; inactive = mostly above about 0.92. The list shows a part of the results.
Test: chemical genetic growth profiling, strain panel (AID 1159580);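 also: tested at 20 µM; growth read once vehicle control cultures reached saturation at 30 °C; 1 = growth at the plate median or of vehicle wells; lower values mean less growth of the strain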
Conditions: growth OD

Measured: normalized growth

CN(C)C(=O)Oc1ccc[n+](C)c1
inactive: S. cerevisiae deletion strains, locus YJR075W, strain HOC1, hits give low values 1 | S. cerevisiae deletion strains, locus YKL009W, strain mrt4, hits give low values 1.01 | S. cerevisiae deletion strains, locus YKL068W, hits give low values 1.02 | S. cerevisiae deletion strains, locus YKL085W, strain MDH1 (second series), hits give low values 1.01 | S. cerevisiae deletion strains, locus YKL085W, strain MDH1, hits give low values 1.01 | S. cerevisiae deletion strains, locus YKL160W, strain elf1, hits give low values 1 | S. cerevisiae deletion strains, locus YKL190W, strain CNB1, hits give low values 1.02 | S. cerevisiae deletion strains, locus YKR001C, strain vps1, hits give low values 1.01 | S. cerevisiae deletion strains, locus YKR026C, strain gcn3, hits give low values 1.01 | S. cerevisiae deletion strains, locus YKR091W, strain srl3, hits give low values 0.997 | S. cerevisiae deletion strains, locus YLL001W, strain dnm1, hits give low values 0.996 | S. cerevisiae deletion strains, locus YLL026W, hits give low values 0.999 | S. cerevisiae deletion strains, locus YLL041C, strain sdh2, hits give low values 1 | S. cerevisiae deletion strains, locus YLR027C, strain aat2, hits give low values 0.999 | S. cerevisiae deletion strains, locus YLR039C, strain RIC1, hits give low values 1.05 | S. cerevisiae deletion strains, locus YLR058C, strain SHM2, hits give low values 1.03 | S. cerevisiae deletion strains, locus YLR102C, strain apc9, hits give low values 1.01 | S. cerevisiae deletion strains, locus YLR113W, strain HOG1, hits give low values 1.05 | S. cerevisiae deletion strains, locus YLR221C, strain rsa3, hits give low values 0.997 | S. cerevisiae deletion strains, locus YLR258W, strain gsy2, hits give low values 1 | S. cerevisiae deletion strains, locus YLR262C, strain YPT6 (second series), hits give low values 1.01 | S. cerevisiae deletion strains, locus YLR262C, strain YPT6, hits give low values 1.06 | S. cerevisiae deletion strains, locus YLR268W, strain sec22, hits give low values 1.01 | S. cerevisiae deletion strains, locus YLR320W, strain mms22, hits give low values 1.01 | S. cerevisiae deletion strains, locus YLR330W, strain CHS5, hits give low values 1.01 | S. cerevisiae deletion strains, locus YLR342W, strain FKS1 (second series), hits give low values 1.06 | S. cerevisiae deletion strains, locus YLR342W, strain FKS1, hits give low values 1.01 | S. cerevisiae deletion strains, locus YLR357W, strain rsc2, hits give low values 1 | S. cerevisiae deletion strains, locus YLR370C, strain arc18, hits give low values 1.01 | S. cerevisiae deletion strains, locus YLR371W, strain rom2, hits give low values 1.01 | S. cerevisiae deletion strains, locus YLR384C, strain iki3, hits give low values 1.01 | S. cerevisiae deletion strains, locus YLR418C, strain cdc73, hits give low values 1.03 | S. cerevisiae deletion strains, locus YML016C, strain PPZ1, hits give low values 1.01 | S. cerevisiae deletion strains, locus YML032C, strain rad52, hits give low values 1.01 | S. cerevisiae deletion strains, locus YML120C, strain ndi1, hits give low values 1 | S. cerevisiae deletion strains, locus YML124C, strain tub3, hits give low values 1.04 | S. cerevisiae deletion strains, locus YMR058W, strain fet3, hits give low values 0.994 | S. cerevisiae deletion strains, locus YMR078C, strain ctf18, hits give low values 1.01 | S. cerevisiae deletion strains, locus YMR125W, strain sto1, hits give low values 1 | S. cerevisiae deletion strains, locus YMR129W, hits give low values 1 | S. cerevisiae deletion strains, locus YMR205C, strain PFK2, hits give low values 1.02 | S. cerevisiae deletion strains, locus YMR223W, strain ubp8, hits give low values 1.05 | S. cerevisiae deletion strains, locus YMR231W, strain pep5, hits give low values 1 | S. cerevisiae deletion strains, locus YMR263W, strain SAP30, hits give low values 1.01 | S. cerevisiae deletion strains, locus YMR307W, strain GAS1, hits give low values 1.04 | S. cerevisiae deletion strains, locus YNL067W, strain RPL9B, hits give low values 1.01 | S. cerevisiae deletion strains, locus YNL071W, strain lat1, hits give low values 1 | S. cerevisiae deletion strains, locus YNL153C, strain GIM3, hits give low values 0.986 | S. cerevisiae deletion strains, locus YNL175C, strain NOP13, hits give low values 0.972 | S. cerevisiae deletion strains, locus YNL183C, strain NPR1, hits give low values 0.981 | S. cerevisiae deletion strains, locus YNL197C, strain WHI3, hits give low values 0.961 | S. cerevisiae deletion strains, locus YNL209W, strain ssb2, hits give low values 1 | S. cerevisiae deletion strains, locus YNL224C, strain SQS1, hits give low values 0.982 | S. cerevisiae deletion strains, locus YNL233W, strain BNI4, hits give low values 1 | S. cerevisiae deletion strains, locus YNL248C, strain rpa49, hits give low values 0.996 | S. cerevisiae deletion strains, locus YNL250W, strain rad50, hits give low values 1.02 | S. cerevisiae deletion strains, locus YNL271C, strain bni1, hits give low values 1.02 | S. cerevisiae deletion strains, locus YNL298W, strain CLA4, hits give low values 1.02 | S. cerevisiae deletion strains, locus YNL307C, strain MCK1, hits give low values 1.02 | S. cerevisiae deletion strains, locus YNL322C, strain KRE1 (second series), hits give low values 1 | S. cerevisiae deletion strains, locus YNR049C, strain mso1, hits give low values 1 | S. cerevisiae deletion strains, locus YNR052C, strain pop2, hits give low values 1.02 | S. cerevisiae deletion strains, locus YOL006C, strain TOP1, hits give low values 0.966 | S. cerevisiae deletion strains, locus YOL012C, strain htz1 0.894 | S. cerevisiae deletion strains, locus YOL147C, strain pex11, hits give low values 1.02 | S. cerevisiae deletion strains, locus YOR001W, strain rrp6, hits give low values 0.985 | S. cerevisiae deletion strains, locus YOR061W, strain CKA2, hits give low values 1.02 | S. cerevisiae deletion strains, locus YOR069W, strain VPS5, hits give low values 1.02 | S. cerevisiae deletion strains, locus YOR070C, strain gyp1, hits give low values 1 | S. cerevisiae deletion strains, locus YOR080W, strain dia2, hits give low values 1.03 | S. cerevisiae deletion strains, locus YOR083W, strain WHI5 (second series), hits give low values 0.968 | S. cerevisiae deletion strains, locus YOR083W, strain WHI5, hits give low values 0.999 | S. cerevisiae deletion strains, locus YOR106W, strain vam3, hits give low values 1 | S. cerevisiae deletion strains, locus YOR136W, strain idh2, hits give low values 1.02 | S. cerevisiae deletion strains, locus YOR144C, strain elg1, hits give low values 1.01 | S. cerevisiae deletion strains, locus YOR184W, strain ser1, hits give low values 1.01 | S. cerevisiae deletion strains, locus YOR231W, strain MKK1, hits give low values 1.03 | S. cerevisiae deletion strains, locus YOR265W, strain rbl2, hits give low values 1.01 | S. cerevisiae deletion strains, locus YOR270C, strain vph1, hits give low values 0.993 | S. cerevisiae deletion strains, locus YOR290C, strain snf2, hits give low values 1 | S. cerevisiae deletion strains, locus YOR316C, strain cot1, hits give low values 1.02 | S. cerevisiae deletion strains, locus YPL051W, strain arl3, hits give low values 1 | S. cerevisiae deletion strains, locus YPL055C, strain LGE1, hits give low values 1 and 1.04 | S. cerevisiae deletion strains, locus YPL078C, strain atp4, hits give low values 0.999 | S. cerevisiae deletion strains, locus YPL106C, strain sse1, hits give low values 1.01 | S. cerevisiae deletion strains, locus YPL240C, strain hsp82, hits give low values 1 | S. cerevisiae deletion strains, locus YPL241C, strain CIN2, hits give low values 0.991 | S. cerevisiae deletion strains, locus YPL256C, strain CLN2, hits give low values 1 | S. cerevisiae deletion strains, locus YPR119W, strain clb2, hits give low values 1.01 | S. cerevisiae deletion strains, locus YPR141C, strain kar3, hits give low values 1.02 | S. cerevisiae deletion strains, locus YPR163C, strain tif3, hits give low values 1.02 | S. cerevisiae deletion strains, locus YPR167C, strain met16, hits give low values 1.01 | S. cerevisiae deletion strains, strain wtn01, hits give low values 1.01 | S. cerevisiae strains, strain wild type, hits give low values 1.02
